Screening results as filed in PubChem.
Rows were chosen to be rich in hits. Some 4.2% of all compounds tested hit in one or more screens of this group.
esBAF inh = inhibitors of esBAF chromatin remodeling in mouse ES cells | Bmi1-luciferase knock-in reporter, 24 h; 100% = twice the neutral-well signal | reporter increase, % at 12.5 µM | actives 2% (n = 350,000); in the data active = activation above about 40%; inconclusive = no clear call, values can overlap the other calls;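 note: 0% = median of the plate's neutral control wells and 100% = double that signal; a rise in the Bmi1 reporter signal indicates esBAF inhibition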
hgDAF12 agonist = activates the H. glycines DAF-12 receptor ligand-binding domain; AID 687014; HEK293 GAL4-hgDAF12 UAS-luciferase reporter, agonist luminescence; normalized to butyrate control; actives 1.8% (n = 370,000); activation, % at 6.8 µM;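 active = activation above a cutoff set at the mean of all screened compounds plus 3 SD, cut at about 10% in these data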;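 note: 0% = DMSO wells and 100% = sodium butyrate wells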
DAX1 inh = blocks DAX1 repression of SF-1 activated StAR promoter. actives 1.1% (n = 370,000). inhibition, % at 6.8 µM. HEK293T StAR-luciferase reporter, SF-1/DAX-1 repression relief;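 active = inhibition above the mean over all tested compounds plus 3 SD, cut at about 3.6% in these data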;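 note: 0% = DAX-1 cells with DMSO and 100% = cells lacking DAX-1 with DMSO; higher inhibition means more luminescence from relief of DAX-1 repression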
hcDAF12 agonist = activators of H. contortus DAF-12 nuclear receptor; HEK293 hcDAF-12 lit1-tk-luc reporter, luminescence; 0% DMSO, 100% Δ7-dafachronic acid; activation, % at 6.8 µM; actives 1.4% (n = 370,000);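 active = activation above the mean of all tested compounds plus 3 SD, cut at about 5.5% in these data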;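 note: 100% = response to 3 µM Δ7-dafachronic acid high control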
ssDAF-12 act = S. stercoralis DAF-12 activation, primary screen. HEK293 ssDAF-12/GRIP1 lit1-tk-luc reporter, luminescence; % of 3 µM dafachronic acid response. activation, % at 6.8 µM. actives 1% (n = 370,000). AID 652126;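 active = activation above the mean over all tested compounds plus 3 SD, cut at about 0.9% in these data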;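 note: 0% = DMSO-only wells and 100% = 3 µM delta7-dafachronic acid wells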
Wnt act = Wnt/beta-catenin pathway activation | Wnt/beta-catenin reporter cell assay, activator, plate reader | activation, % at 9.35 µM | actives 1.2% (n = 300,000); in the data active = activation above about 30%, passing the limit was not always enough; inconclusive = no clear call, values can overlap the other calls;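 note: 0% = neutral control wells and 100% = positive control wells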
Starred values were filed as active, the others as inactive; ? = inconclusive; nt = no result given.

SMILES	esBAF inh	hgDAF12 agonist	DAX1 inh	hcDAF12 agonist	ssDAF-12 act	Wnt act
CN(Cc1ccc(Cl)cc1)C(=O)c1ccc(S(=O)(=O)NCc2ccco2)cc1	-1	-5	-2	-2	-2	19
CC(C)CNS(=O)(=O)c1ccc(C(=O)Nc2ccc3c(c2)OCCO3)cc1	91*	3	0	-2	0	nt
CCOc1ccc2oc(C(=O)Nc3ccc(N4CCOCC4)cc3)c(C)c2c1	14	-1	-1	-3	-1	-5
COc1ccc(Cc2c(-c3cccc(Cl)c3)nc3ccc(C)cn23)c(C)c1	56*	10	4.0*	1	0	18
COc1ccc(C#Cc2ccc3c(c2)[C@H]2[C@H](CCN2C(=O)CC2CC2)[C@H](CO)N3)cc1	-1	nt	nt	nt	nt	nt
O=C(Nc1ccc(-c2nc3ncccc3o2)cc1)c1ccc(Br)o1	36	-1	-1	-2	-1	21
c1coc(-c2nc3ccccc3nc2-c2ccco2)c1	6	-1	0	2	-1	2
COc1ccc(NC(=O)N[C@H]2C=C[C@H](CC(=O)NC3CCC3)O[C@H]2CO)cc1	-12	nt	nt	nt	nt	nt
Cc1c(C)n(CCO)c2ncnc(Nc3ccc(F)cc3)c12	?	5	1	0	-1	10
COc1ccccc1C(=O)Nc1ccc2nc(SCC(=O)N(C)C)sc2c1	nt	-3	0	-2	-1	1
Cc1ccc(NC(=O)C2CCN(C(=O)[C@@H]3Cc4ccccc4CN3)CC2)cc1	54*	4	1	0	0	7
Cc1nn(-c2ccccc2)c(C)c1Cc1ccc(O)cc1	88*	3	0	0	-1	8
C[C@@H]1CN([C@H](C)CO)C(=O)CCCn2cc(nn2)CO[C@H]1CN(C)Cc1cccc2c1OCCCO2	-6	nt	nt	nt	nt	nt
CNC[C@H]1Oc2ncc(C#Cc3ccccc3F)cc2C(=O)N([C@@H](C)CO)C[C@H]1C	2	nt	nt	nt	nt	nt
O=C(Nc1nnc(C2CCCO2)s1)c1cccs1 (stereo not given)	?	5	0	3	0	nt
Oc1oc(-c2ccc(Br)cc2)nc1/C=N/c1ccccn1	nt	13*	1	1	0	37*
CCC(=O)N1[C@@H]2c3ccc(-c4cccnc4)c(=O)n3C[C@H]1[C@H](CO)[C@H]2C(=O)NC1CCC1	-2	nt	nt	nt	nt	nt
COc1ccccc1NC(=O)Nc1nc(CC(=O)Nc2ccc(N(C)C)cc2)cs1	51*	1	-2	0	-1	5
CO[C@H]1CN(C)C(=O)c2cc(NC(=O)C3CC3)ccc2OC[C@H](C)N(CC2CC2)C[C@@H]1C	-3	nt	nt	nt	nt	nt
COc1ccccc1NC(=O)Nc1ccc(Br)cn1	14	0	0	0	0	nt
C[C@@H]1CN([C@@H](C)CO)C(=O)c2cc(/C=C/c3ccccc3)cnc2O[C@@H]1CN(C)C(=O)c1ccc(F)cc1	4	nt	nt	nt	nt	nt
O=c1[nH]c2ccccc2nc1Cc1ccc(Cl)cc1	0	-1	0	0	-1	-7
O=S(=O)(Nc1ccc2c(c1)oc1ccccc12)N1CCCC1	12	1	0	-1	-1	nt
COc1ccc(C2Nc3ccccc3C(=O)N2c2ccccc2)cc1CN1CCOCC1 (stereo not given)	25	0	-1	1	-1	2
O=C(CSc1nc2ccc(Cl)cc2[nH]1)c1cccs1	?	5	1	5	1.0*	37*
SMILES	esBAF inh	hgDAF12 agonist	DAX1 inh	hcDAF12 agonist	ssDAF-12 act	Wnt act
COC(=O)c1c(-c2ccc(SC)cc2)sc2ccccc12	70*	4	0	0	-1	22
Oc1c(C(c2ccccn2)N2CCC(Cc3ccccc3)CC2)cc(Cl)c2cccnc12 (stereo not given)	nt	-4	0	2	-1	204*
COc1ccc(C2Nc3ccccc3C(=O)N2c2ccc(C)cc2)cc1Cn1nc(C)c([N+](=O)[O-])c1C (stereo not given)	86*	4	2	0	0	16
COc1ccccc1/C=C/C(=O)OCC(=O)N1CCCCC1	16	4	0	1	-1	1
CC(C)(C)n1ncc2c(=O)n(CC(=O)c3ccc(Cl)cc3)cnc21	74*	12*	2	3	0	nt
COc1ccc2c3n(nc2c1)CCN=C3c1cc(Cl)c(N)c(Cl)c1	3	0	0	0	-1	3
O=[N+]([O-])c1ccc(-c2cn(-c3ccccc3)c(=S)[nH]2)cc1	nt	6	1	0	0	49*
O=C(Nc1cccc(F)c1)c1ccco1	45*	5	-1	2	0	3
C[C@@H]1CCCCO[C@H](CN(C)C(=O)c2ccccc2)[C@@H](C)CN([C@@H](C)CO)C(=O)c2cc(N(C)C)ccc2O1	-2	nt	nt	nt	nt	nt
C[C@@H]1CN([C@@H](C)CO)S(=O)(=O)c2ccc(C3=CCCCC3)cc2O[C@H]1CN(C)S(=O)(=O)c1ccc(F)cc1	-1	nt	nt	nt	nt	nt
Cc1ccc(CSc2nnc(-c3cccs3)n2C)cc1	25	3	-1	-3	-1	nt
Cc1csc(NC(=O)Cn2nc(C)c([N+](=O)[O-])c2C)n1	nt	1	0	1	2.9*	0
Cc1ccccc1-c1nnc(Cc2ccccc2)o1	nt	12*	2	1	-1	28
Cc1nn(-c2ccccc2)c(N)c1C1(O)C(=O)N(C)c2ccccc21 (stereo not given)	nt	0	0	1	-1	nt
Cc1cc(C)n(-c2ccc(C(=O)Nc3ccc4c(c3)OCCO4)cc2)n1	56*	2	-1	-3	-1	nt
CCC(=O)NC(c1ccc(N(C)C)cc1)c1c(O)ccc2ccccc12 (stereo not given)	0	1	0	6.3*	0	-1
CC(C)(CO)NC(=O)CCCOc1ccc(Cl)cc1Cl	48*	6	1	2	-1	nt
CCc1cc(/C(Cc2ccccn2)=N\O)c(O)cc1O	19	-4	-2	-2	-2	0
COc1ccc(NC(=O)/C=C/c2cccc(F)c2)cn1	nt	13*	3	2	-1	36*
CCCN1C[C@@H](C)[C@@H](OC)CN(C)C(=O)c2ccc(NC(=O)c3cnccn3)cc2OC[C@H]1C	0	nt	nt	nt	nt	nt
O=[N+]([O-])c1cc(C=Nc2ccc3ccccc3c2)ccc1Br	nt	5	1	2	1.2*	6
O=C(NC1CCCCC1)C(c1cccs1)N(C(=O)c1ccco1)c1ccc2c(c1)OCCO2 (stereo not given)	78*	-1	-1	-2	-1	0
CC(=O)NC(c1ccccc1)c1nc(-c2ccc(S(C)(=O)=O)cc2)cs1 (stereo not given)	5	0	-2	-1	-1	-1
